# POLI inh = blocks human DNA polymerase iota activity. actives 1% (n = 390,000). Potency, µM (series often up to 115 µM), for the others: top-dose activity, negative = inhibition, most hits filed as inhibitors. AID 588590. Q9UNA4. Pol iota fluorescent replication assay, 10 min
# Target sequence (Q9UNA4 whole entry, looked up): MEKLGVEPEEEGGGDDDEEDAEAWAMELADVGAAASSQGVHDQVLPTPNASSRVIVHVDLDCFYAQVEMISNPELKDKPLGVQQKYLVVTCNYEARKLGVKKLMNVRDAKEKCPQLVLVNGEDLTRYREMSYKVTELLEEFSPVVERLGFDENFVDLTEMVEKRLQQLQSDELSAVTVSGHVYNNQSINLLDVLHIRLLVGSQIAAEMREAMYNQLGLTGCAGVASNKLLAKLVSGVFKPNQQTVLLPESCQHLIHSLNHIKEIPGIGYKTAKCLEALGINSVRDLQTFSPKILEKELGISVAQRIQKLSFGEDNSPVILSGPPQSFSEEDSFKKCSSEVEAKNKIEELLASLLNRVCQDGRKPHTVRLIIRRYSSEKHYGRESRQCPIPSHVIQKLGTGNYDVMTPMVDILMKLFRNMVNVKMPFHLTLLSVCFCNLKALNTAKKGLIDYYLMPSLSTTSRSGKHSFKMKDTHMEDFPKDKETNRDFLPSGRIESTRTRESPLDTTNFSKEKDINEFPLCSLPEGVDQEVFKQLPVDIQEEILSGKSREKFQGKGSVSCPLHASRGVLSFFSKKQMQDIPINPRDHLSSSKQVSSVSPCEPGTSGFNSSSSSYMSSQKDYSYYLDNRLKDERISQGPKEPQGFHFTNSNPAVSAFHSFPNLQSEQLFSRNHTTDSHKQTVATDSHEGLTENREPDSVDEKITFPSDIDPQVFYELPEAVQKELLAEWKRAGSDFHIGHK
#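 Fluorescent replication assay read twice, at 0 min and 10 min after adding 50 nM (final) substrate. Enzyme (10 nM) and compounds were first incubated 15 min at room temperature; enzyme-free buffer wells were negative controls.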
# Pol kappa inh = inhibitors of human DNA polymerase kappa; Q9UBT6; purified Pol kappa, fluorescent DNA synthesis assay, 10 min; Potency, µM (titrated, usually from 107 µM), for the others: at the top dose activity, negative = inhibition, usual class: inhibitors; actives 0.53% (n = 400,000); AID 588579; note: % is set by controls: 0 for no effect and ±100 for the full control effect
#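 Fluorescent qHTS in 1536-well format: enzyme (10 nM) and compound sat 15 min at room temperature before 50 nM substrate (final) was added. Signal taken at 0 and 10 min; no-enzyme buffer wells were negative controls.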
# Pol eta inh = inhibitors of human DNA polymerase eta. Potency, µM (highest dose often 114 µM), inactives show top-dose activity change, negative = inhibition, usual class: inhibitors. AID 588591. actives 1.2% (n = 390,000). recombinant Pol eta, fluorescent DNA replication assay. Q9Y253; note: % is set by controls: 0 for no effect and ±100 for the full control effect
#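 Pol eta (10 nM) was preincubated with compounds for 15 min at room temperature, after which fluorescent replication substrate (50 nM final) was added to start the reaction. Fluorescence was read kinetically at 0 and 10 min.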
# FEN1 inh = human FEN1 inhibition | Potency, µM (highest dose often 114 µM), inactives show top-dose activity change, negative = inhibition, hits mostly inhibitors | actives 0.35% (n = 390,000) | Recombinant FEN1 flap cleavage, fluorescence, 15 min | P39748; note: % is set by controls: 0 for no effect and ±100 for the full control effect; nearly all actives have a fitted effect of over 65% in size
#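 Potency values derive from four-parameter Hill fits of normalized qHTS data. The reaction used 10 nM FEN1 preincubated 15 min at room temperature with compound, then 50 nM DNA substrate, read at 0 and 15 min.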
# WRN helicase inh = inhibitors of human WRN helicase. Q14191. WRN helicase unwinding, fluorescent forked duplex, kinetic. Potency, µM (doses to about 114 µM), without a hit: top-dose activity change, negative = inhibition, actives largely listed as inhibitors. actives 0.46% (n = 360,000). AID 651768; note: % is set by controls: 0 for no effect and ±100 for the full control effect; nearly all actives have a fitted effect of over 55% in size
#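 Primary qHTS, 1536-well format. 20 nM WRN + compound, 15 min RT; start with 100 nM forked fluorophore/quencher duplex, 2 mM ATP (final); kinetic read ex 525/em 598 nm.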
# POLB inh = DNA polymerase beta (human) inhibition. Pol beta primer extension/strand displacement, fluorescence kinetic. Potency, µM (top dose mostly 114 µM), inactives show top-dose activity change, negative = inhibition, actives largely listed as inhibitors. actives 1.3% (n = 340,000); note: % is set by controls: 0 for no effect and ±100 for the full control effect
#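 Values derive from four-parameter Hill fits of normalized kinetic data: reads at 0 and 10 min following addition of 50 nM substrate to 10 nM Pol beta preincubated 15 min with compound.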
# Starred values were filed as active, the others as inactive; ? = inconclusive; . = no result shown; ! = a repeat was not active; [ ] = dose if it differs, or a comment. An excerpt weighted towards active compounds, which were near 2.4% of everything screened. Calls come from the whole dose curve; as a rule, active = well fitted curve in the direction sought with a large enough effect; inconclusive = small, poorly fitted or top-dose-only effect, or another doubt; inactive = no such curve, though single readings can be large; an effect the other way counts as inactive or inconclusive. Potency is the fitted concentration of half-maximal effect.
SMILES,POLI inh,Pol kappa inh,Pol eta inh,FEN1 inh,WRN helicase inh,POLB inh
O=C(N/N=C/c1ccccn1)c1cc(-c2ccc(Br)s2)[nH]n1,-12%,-22%,-29%,-8%,-12%,10µM*
N#C/C(=C\c1ccc(-c2cccc(Cl)c2)o1)C(=O)Nc1cccc(C(F)(F)F)c1,89µM*,-25%,-1%,9%,.,-20%
O=S(=O)(Nc1nc2n(n1)C(c1ccc(F)cc1)C=C(c1ccccc1)N2)c1ccc(Cl)cc1 (centres undefined),22%,-11%,?,-7%,.,-16%
COC(=O)C1N2C(=O)[C@@H](NC(=O)COc3ccccc3)[C@H]2SC1(C)C (some centres undefined),79µM*!,14%,-6%,3%,-2%,.
CCCCOc1ccccc1NC(=O)C=C(C)C,?,-6%,-8%,-5%,-9%,2%
N#Cc1ccc(CSc2nnc(NC(=O)C3CC(=O)N(c4ccc5c(c4)OCCO5)C3)s2)cc1 (centres undefined),31%,1%,-13%,15%,-9%,8.9µM*
c1ccc2oc(C3=NCCN3)cc2c1,.,-7%[19.4 µM],.,.,.,.
Fc1ccc(-c2nc3ccccc3c3nc4ccccc4n23)cc1,0%,1%,-8%,5%,-7%,1%
Cc1ccc(CCNc2nc3c(S(=O)(=O)c4ccccc4)nnn3c3ccsc23)cc1,8%,-25%,2%,89µM*,.,1%
c1cc2[nH]snc2c2nc(C3CC3)nc12,?,-8%,79µM*,?,-15%[57.1 µM],4%
COc1ccc(NC(=O)c2ccc3c(SCC(=O)O)c4c(nc3c2)CCCC4)c(OC)c1,79µM*,?,-18%,?,-9%[11.6 µM],40µM*!
O=C(O)Cn1cc(/C=C/[N+](=O)[O-])c2ccccc21,28µM*,-21%,45µM*,4%,-5%[11.6 µM],6%
CC(=O)c1c(C)oc2ccc(NS(=O)(=O)c3ccc(F)cc3C)cc12,35%,0%,-10%,1%,-7%,14%
COc1ccccc1CNC(=O)C(=O)NCCC1CCCCN1S(=O)(=O)c1cccs1 (centres undefined),40%,89µM*,0%,-1%,0%[11.6 µM],.
Cc1ccc(C)c(N/C(N)=N/c2nc(C)cc(C)n2)c1,22%,3%,-11%,50µM*,45%,42%
COc1cccc(-c2nc(CS(=O)(=O)CC(=O)NCCc3ccccc3)c(C)o2)c1,-24%,-9%,-8%,-17%,-6%,-2%
COc1ccc(Cn2c(N)c(C#N)c3nc4ccccc4nc32)cc1OC,25µM*,-16%,7%,-1%,-15%,34%
COc1cccc2c1-c1c(O)cccc1C2=O,?,-19%,-3%,-21%,-14%,-27%
O=C(Nc1ccccc1C(F)(F)F)NC1(C(=O)N2CCOCC2)CCCCC1,14µM*,50µM*,?,-11%,?,.
CCCN(CCC)Cc1c(C(=O)N/N=C/C(C)=C\c2ccco2)nnn1-c1nonc1N,28%,-5%,-16%,-7%,2%,-10%
COc1ccc([C@H]2CC(=O)C=C(c3ccc(-c4ccccc4)cc3)C2)cc1OC,-1%,-2%,-10%,14%,-29%,.
CC1CC(=O)c2c(cc3c(-c4c(O)cc(O)c5c(O)c6c(cc45)OC(C)CC6=O)c(O)cc(O)c3c2O)O1 (centres undefined),1.1µM*,?,10µM*,14µM*,?,18µM*
CC(C)CC[n+]1ccn(-c2nc3ccccc3nc2[N-]S(=O)(=O)c2ccccc2)c1,22%,-11%,-12%,-2%,0%,79µM*
COc1ccccc1CNC(=O)/C(C#N)=C/c1ccc(OC)c(OC)c1OC,38%,2%,-15%,-16%,-3%,-2%
O=C(O)c1ccc(CSc2nc(-c3ccc(Cl)cc3)cc(C(F)(F)F)n2)cc1,?,-13%,-7%,1%,-31%,89µM*
SMILES,POLI inh,Pol kappa inh,Pol eta inh,FEN1 inh,WRN helicase inh,POLB inh
CNS(=O)(=O)c1cccc(C(=O)OC2CCOC2=O)c1 (centres undefined),115%,-5%,-13%,-9%,-3%,0%
O=C(c1ccc(OCc2cn3ccccc3n2)cc1)N1CCN(S(=O)(=O)c2ccccc2F)CC1,79µM*,-13%,?,1%,-12%,.
N#C/C(=C/c1ccc(N2CCOCC2)o1)c1nc2ccccc2[nH]1,8%,-20%,?,?,56µM*,?
COc1cccc(-c2cc(C(=O)Nc3cnn(Cc4ccc(F)cc4)c3)no2)c1,100µM*,-21%,-12%,-3%,-13%,37%
CCn1c(C)nc2cc(C(=O)N/N=C(\C)c3ccc(N4CCOCC4)cc3)ccc21,-13%,-17%,-14%,-9%,-5%,-10%
C=CCc1cccc2cc(C(=O)O)c(=O)oc12,13%,0%,1%,-15%,-7%,18%
CC(=O)N(c1ccc2oc(=O)sc2c1)S(=O)(=O)c1ccc(C(=O)O)cc1,3.5µM*,?,35µM*,-20%,?,-16%
Cc1ccc2c(c1)N(CC(=O)Nc1c(C)cccc1C)C(=O)c1cccnc1O2,45%,-21%,-1%,-3%,11%,0%
C=CSc1sc(Cl)c(N(CC)CC)c1[N+](=O)[O-],?,-7%,?,-6%,-23%,20µM*
N[C@H](C(=O)O)C1[C@H](C(=O)O)[C@H]1C(=O)O (some centres undefined),.,-7%[19.4 µM],.,.,.,.
O=c1c2cc(N3CCOCC3)ccc2[nH]c(=S)n1Cc1ccc(Cl)cc1,-6%,-4%,-6%,-5%,-7%,2%
O=C(O)c1c[nH]c2ccc(S(=O)(=O)N3CCN(c4ccc(F)cc4)CC3)cc2c1=O,?,?,89µM*,?,-29%,20µM*
CCc1cccc(NC(=O)c2ccc(Cn3c(=O)[nH]c4ccsc4c3=O)cc2)c1,-7%,1%,?,-13%,-28%[11.6 µM],45µM*
CC(=O)Nc1ccc(NC(=O)CSc2nnc(C)c(=O)n2N)cc1,45%,6%,-12%,-4%,10%,2%

# High-throughput results as filed in PubChem BioAssay.
